This is part of a sample that, as a whole, favours compounds with a hit. Of some 79,000 tested, about 15% had one in any assay. The source made the active and inactive calls. Cut-off read from the data, not from the text of the source: active = growth inhibition above about 70%; inactive = the rest.
Assays:
[1] = NCI Yeast Anticancer Drug Screen. Data for the mec2-1 strain (AID 157); conditions: S. cerevisiae mec2-1 strain, active compounds read high
How it was run: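 Cells of the genetically defined mec2-1 yeast strain are incubated with test compound. Inhibition of growth is calculated against vehicle-treated controls.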

[2] = NCI Yeast Anticancer Drug Screen. Data for the rad14 strain (AID 159);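 note: 0% = growth of vehicle-treated control cultures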; conditions: S. cerevisiae rad14 strain growth inhibition, active compounds read high
How it was run: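 A mutant yeast strain defective in DNA damage repair is treated with compound; inhibition of its growth is scored against untreated, vehicle-exposed cultures.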

[3] = NCI Yeast Anticancer Drug Screen. Data for the sgs1 mgt1 strain (AID 161);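 note: 0% = growth of cultures given vehicle only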; conditions: S. cerevisiae sgs1 mgt1 strain, active compounds read high
How it was run: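 Mutant yeast exposed to compound; growth scored against vehicle-only wells.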

[4] = NCI Yeast Anticancer Drug Screen. Data for the CLN2oe strain (AID 163);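 note: 0% = growth of vehicle-only control cultures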; conditions: S. cerevisiae CLN2oe strain, active compounds read high
How it was run: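 Strain altered in cell-cycle control, incubated with compound; growth compared to solvent-treated controls.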

[5] = NCI Yeast Anticancer Drug Screen. Data for the cln2 rad14 strain (AID 165);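 note: 0% = growth equal to vehicle treated cultures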; conditions: S. cerevisiae cln2 rad14 strain, active compounds read high
How it was run: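 The screen exposed genetically defined yeast (cln2 rad14) to test compounds and scored growth inhibition relative to vehicle-treated controls.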

[6] = NCI Yeast Anticancer Drug Screen. Data for the bub3 strain (AID 167); conditions: S. cerevisiae bub3 mutant strain, active compounds read high
How it was run: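 Steps: expose the mutant yeast strain to compound; grow alongside vehicle-treated cultures; measure growth; express inhibition against the vehicle cultures.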

[7] = NCI Yeast Anticancer Drug Screen. Data for the wt2 strain (AID 169);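 note: 0% = growth of vehicle-treated yeast cultures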; conditions: S. cerevisiae wt2 strain growth inhibition, active compounds read high
How it was run: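 Steps: yeast strain treated with compound; growth recorded; inhibition calculated relative to cultures given vehicle alone.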

[8] = NCI Yeast Anticancer Drug Screen. Data for the mlh1 strain (AID 171);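 note: 0% = growth of vehicle-treated control cultures of the same strain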; conditions: S. cerevisiae mlh1 strain growth inhibition, active compounds read high
How it was run: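 Yeast screen: mutant strain plus compound, growth scored against vehicle control wells.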

[9] = NCI Yeast Anticancer Drug Screen. Data for the sgs1 strain (AID 173);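 note: 0% = growth of vehicle-only control cultures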; conditions: S. cerevisiae sgs1 mutant, active compounds read high
How it was run: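 Inhibition of yeast growth served as the measure. The mutant strain was treated with each compound, and growth was normalised to cultures receiving vehicle alone.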

[10] = NCI Yeast Anticancer Drug Screen. Data for the mlh1 rad18 strain (AID 175); conditions: S. cerevisiae mlh1 rad18 strain growth inhibition, active compounds read high
How it was run: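 Compound-treated yeast growth, normalised to vehicle controls. Strain bears defined DNA repair mutations.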

[11] = NCI Yeast Anticancer Drug Screen. Data for the rad18 strain (AID 177); conditions: S. cerevisiae rad18 mutant growth inhibition, active compounds read high
How it was run: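 Inhibition values reflect reduced yeast growth compared with vehicle-treated controls, using a strain engineered with a DNA damage repair defect.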

[12] = NCI Yeast Anticancer Drug Screen. Data for the rad52 strain (AID 147);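 note: 0% = growth of vehicle-treated control cultures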; conditions: S. cerevisiae rad52 mutant growth inhibition, active compounds read high
How it was run: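 Genetically altered yeast (DNA damage repair defect) treated with compound; inhibition calculated relative to vehicle.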

[13] = NCI Yeast Anticancer Drug Screen. Data for the wt1 strain (AID 149);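 note: 0% = growth of vehicle-treated wt1 cultures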; conditions: S. cerevisiae wt1 strain (SPY 50644) growth inhibition, active compounds read high
How it was run: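 Compounds are added to wt1 yeast cultures. Growth is then measured. Inhibition is expressed relative to vehicle-treated controls.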

[14] = NCI Yeast Anticancer Drug Screen. Data for the rad50 strain (AID 155);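 note: 0% = growth of vehicle-only cultures of the same strain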; conditions: S. cerevisiae rad50 strain growth inhibition, active compounds read high
How it was run: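 Inhibition values express reduced yeast growth in compound-treated cultures relative to vehicle-treated controls.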

[15] = at 5.0 µM (retest, dose inferred, filed as 0.5)
[16] = at 50.0 µM (retest, dose inferred, filed as 5.0)

Measured: growth inhibition

CN(C)CCNc1cccc2sc3ccc(O)cc3c(=O)c12
inactive: [1]; at 100.0 µM 7% | [2]; at 1.2 µM -1% | [2]; at 3.7 µM 1% | [2]; at 11.0 µM 5% | [2]; at 33.0 µM 12% | [2]; at 100.0 µM 19% | [3]; [15] 1% | [3]; [16] 7% | [3]; at 50.0 µM 48.1% | [4]; at 1.2 µM -6% | [4]; at 3.7 µM -11% | [4]; at 11.0 µM -8% | [4]; at 33.0 µM -5% | [4]; at 100.0 µM 4% | [5]; [15] 3% | [5]; [16] 26% | [5]; at 50.0 µM 45.5% | [6]; at 1.2 µM 2% | [6]; at 3.7 µM -4% | [6]; [15] 1% | [6]; at 11.0 µM -1% | [6]; at 33.0 µM -2% | [6]; [16] 8% | [6]; at 50.0 µM 36.2% | [6]; at 100.0 µM -4% | [7]; at 1.2 µM 1% | [7]; at 3.7 µM -2% | [7]; at 11.0 µM 0% | [7]; at 33.0 µM 1% | [7]; at 100.0 µM 4% | [8]; at 1.2 µM 1% | [8]; at 3.7 µM 3% | [8]; at 11.0 µM 4% | [8]; at 33.0 µM 4% | [8]; at 100.0 µM 8% | [9]; at 1.2 µM -1% | [9]; at 3.7 µM -1% | [9]; at 11.0 µM 2% | [9]; at 33.0 µM 3% | [9]; at 100.0 µM 3% | [10]; [15] -3% | [10]; [16] 44% | [10]; at 50.0 µM 66.5% | [11]; at 1.2 µM -2% | [11]; at 3.7 µM -2% | [11]; at 11.0 µM -1% | [11]; at 33.0 µM 1% | [11]; at 100.0 µM 5%

C=C(CCCO)[C@@H]1CC[C@@](C)(O)[C@H]1C
inactive: [12]; at 1.2 µM -7% | [12]; at 3.7 µM -9% | [12]; at 11.0 µM -13% | [12]; at 33.0 µM -8% | [12]; at 100.0 µM -12% | [13]; at 1.2 µM -25% | [13]; at 3.7 µM -33% | [13]; at 11.0 µM -29% | [13]; at 33.0 µM -34% | [13]; at 100.0 µM -35% | [14]; at 1.2 µM -5% | [14]; at 3.7 µM -7% | [14]; [15] 38% | [14]; at 11.0 µM -16% | [14]; at 33.0 µM -17% | [14]; at 50.0 µM 49% | [14]; at 100.0 µM -33% | [1]; at 1.2 µM -53% | [1]; at 3.7 µM -39% | [1]; [15] 44% | [1]; at 11.0 µM -48% | [1]; at 33.0 µM -41% | [1]; at 50.0 µM 68.2% | [1]; at 100.0 µM -34% | [2]; at 1.2 µM -51% | [2]; at 3.7 µM -43% | [2]; at 11.0 µM -37% | [2]; at 33.0 µM -35% | [2]; at 100.0 µM -56% | [3]; [15] -1% | [3]; [16] -9% | [3]; at 50.0 µM 55.5% | [4]; at 1.2 µM -24% | [4]; at 3.7 µM -13% | [4]; at 11.0 µM -27% | [4]; at 33.0 µM -25% | [4]; at 100.0 µM -35% | [6]; at 1.2 µM -17% | [6]; at 3.7 µM -6% | [6]; [15] 18% | [6]; at 11.0 µM -12% | [6]; at 33.0 µM -9% | [6]; [16] -1% | [6]; at 50.0 µM 55.5% | [6]; at 100.0 µM -12% | [7]; at 1.2 µM -30% | [7]; at 3.7 µM -27% | [7]; at 11.0 µM -33% | [7]; at 33.0 µM -30% | [7]; at 100.0 µM -23% | [9]; at 1.2 µM -35% | [9]; at 3.7 µM -28% | [9]; at 11.0 µM -31% | [9]; at 33.0 µM -29% | [9]; at 100.0 µM -39% | [10]; [15] 36% | [10]; at 50.0 µM 43.3%
active: [14]; [16] 90% | [1]; [16] 93% | [10]; [16] 87%

From PubChem BioAssay (NCI)
